Measurements reported in PubChem BioAssay (NCI).
The panel holds about 83,000 compounds, 20% with a hit somewhere; the sample as a whole holds those more often.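 Method: cells in 96-well plates; compound added at one concentration; 48 h incubation; percent growth measured; values under 10 scored active.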 The source made the active and inactive calls.

Tests used:
Assay in all cases: NCI-60 one-dose screen, 48 h (100 = growth as untreated, 0 = no growth, -100 = all killed)
Conditions in all cases: 10 µM unless noted
SR leukemia = system: SR leukemia
RPMI-8226 leukemia = system: RPMI-8226 leukemia
OVCAR-8 ovarian = system: OVCAR-8 ovarian
OVCAR-5 ovarian = system: OVCAR-5 ovarian
OVCAR-4 ovarian = system: OVCAR-4 ovarian
SK-OV-3 ovarian = system: SK-OV-3 ovarian
IGROV1 ovarian = system: IGROV1 ovarian
HS 578T breast = system: HS 578T breast
NCI/ADR-RES ovarian = system: NCI/ADR-RES ovarian
OVCAR-3 ovarian = system: OVCAR-3 ovarian

Measured: growth

S=c1ssnc1-c1ccccn1
active: SR leukemia -25.5% | HS 578T breast -7.73%
inactive: RPMI-8226 leukemia 10.2% | OVCAR-8 ovarian 54.9% | OVCAR-5 ovarian 70.1% | OVCAR-4 ovarian 56.1% | SK-OV-3 ovarian 67.8% | IGROV1 ovarian 15.2% | NCI/ADR-RES ovarian 48.4%

COc1cccc(C2CC(c3cc(OC)c(OC)c(OC)c3)=NN2)c1 (stereo not given)
inactive: RPMI-8226 leukemia 56.9% | OVCAR-8 ovarian 92.9% | OVCAR-5 ovarian 98.8% | OVCAR-4 ovarian 85.5% | SK-OV-3 ovarian 89.9% | IGROV1 ovarian 99.4% | HS 578T breast 111% | NCI/ADR-RES ovarian 63.4%
active: SR leukemia 9.95%

COc1cc(-c2nc3ccccc3s2)ccc1OCc1nc2n(n1)S(=O)(=O)c1ccccc1N2C
inactive: SR leukemia 27.1% | RPMI-8226 leukemia 61.2% | OVCAR-8 ovarian 74.5% | OVCAR-5 ovarian 99.1% | OVCAR-4 ovarian 93.3% | SK-OV-3 ovarian 84.6% | IGROV1 ovarian 25.6% | HS 578T breast 48.7% | NCI/ADR-RES ovarian 93%

Nc1ccc(S(=O)(=O)Nc2cc(I)cc(I)c2)cc1
inactive: SR leukemia 15.8% | RPMI-8226 leukemia 97.5% | OVCAR-8 ovarian 107% | OVCAR-5 ovarian 86.5% | OVCAR-4 ovarian 99% | SK-OV-3 ovarian 117% | IGROV1 ovarian 104% | HS 578T breast 117% | NCI/ADR-RES ovarian 97.5%

COc1cc2c(cc1OCCCCC(=O)Nc1ccc(-c3nc4ccccc4s3)cc1)N=C[C@@H]1CCCN1C2=O
inactive: SK-OV-3 ovarian 22.4% | NCI/ADR-RES ovarian 67.6%
active: SR leukemia -55.4% | RPMI-8226 leukemia -58.3% | OVCAR-8 ovarian -8.71% | OVCAR-5 ovarian 4.91% | OVCAR-4 ovarian -11.9% | IGROV1 ovarian -17.1% | HS 578T breast -37.5%

CCC1S/C(=N\N=C(/C)c2cccs2)N(c2ccccc2)C1=O (stereo not given)
active: IGROV1 ovarian -27.2%
inactive: SR leukemia 32.6% | RPMI-8226 leukemia 110% | OVCAR-8 ovarian 97.3% | OVCAR-5 ovarian 111% | OVCAR-4 ovarian 99.7% | SK-OV-3 ovarian 121% | HS 578T breast 123% | NCI/ADR-RES ovarian 99%

COc1ccc2c(c1)/C(=C/c1c(-c3cc(OC)c(OC)c(OC)c3Br)nc3sccn13)C(=O)N2
inactive: SR leukemia 95.1% | RPMI-8226 leukemia 85.9% | OVCAR-8 ovarian 99.6% | OVCAR-5 ovarian 105% | OVCAR-4 ovarian 100% | SK-OV-3 ovarian 96.6% | IGROV1 ovarian 45.7% | HS 578T breast 83.2% | NCI/ADR-RES ovarian 92.2%

CCc1cccc(-c2ccccc2)c1
inactive: SR leukemia 52.4% | RPMI-8226 leukemia 80.5% | OVCAR-8 ovarian 101% | OVCAR-5 ovarian 104% | OVCAR-4 ovarian 101% | SK-OV-3 ovarian 103% | IGROV1 ovarian 107% | OVCAR-3 ovarian 109% | NCI/ADR-RES ovarian 111%

COc1ccc(C2=NN(C(=O)COc3ccc(Cl)cc3)C(O)(c3cc(F)c(Cl)cc3Cl)C2)cc1OC (stereo not given)
active: SR leukemia -35.1% | RPMI-8226 leukemia -74.8% | OVCAR-8 ovarian 5.4% | IGROV1 ovarian -50.6%
inactive: OVCAR-5 ovarian 82.8% | OVCAR-4 ovarian 21.8% | SK-OV-3 ovarian 93.6% | HS 578T breast 22% | NCI/ADR-RES ovarian 19.9%

COc1ccccc1N1CCN(CCCOc2ccc(OCCCN3CCN(c4ccccc4OC)CC3)c(C(=O)c3cc(OC)c(OC)c(OC)c3)c2)CC1
inactive: SR leukemia 99.7% | RPMI-8226 leukemia 155% | OVCAR-8 ovarian 105% | OVCAR-5 ovarian 109% | OVCAR-4 ovarian 109% | SK-OV-3 ovarian 100% | IGROV1 ovarian 122% | HS 578T breast 106% | NCI/ADR-RES ovarian 105%

COc1ccccc1N1CCN(CC(O)COc2c(Br)c(Br)c(Br)c3c2OC(C)(C)C3)CC1 (stereo not given)
active: SR leukemia -50.4% | RPMI-8226 leukemia 1.1% | IGROV1 ovarian -19.7%
inactive: OVCAR-8 ovarian 62.2% | OVCAR-5 ovarian 61.2% | OVCAR-4 ovarian 30.4% | SK-OV-3 ovarian 84.2% | HS 578T breast 67.3% | NCI/ADR-RES ovarian 45.7%

COc1ccc(C2=NN(C(=O)COc3ccc(Cl)cc3)C(O)(c3cc(F)c(Cl)cc3Cl)C2)cc1 (stereo not given)
inactive: SR leukemia 17% | RPMI-8226 leukemia 80.9% | OVCAR-8 ovarian 91% | OVCAR-5 ovarian 96.6% | OVCAR-4 ovarian 98.8% | SK-OV-3 ovarian 94.6% | IGROV1 ovarian 60.4% | HS 578T breast 102% | NCI/ADR-RES ovarian 99%

COc1cc(NC(C)CCCN2C(=O)c3ccccc3C2=O)c2nc(C)ccc2c1OC (stereo not given)
inactive: SR leukemia 36.7% | RPMI-8226 leukemia 70.1% | OVCAR-8 ovarian 88.2% | OVCAR-5 ovarian 100% | OVCAR-4 ovarian 69.4% | SK-OV-3 ovarian 106% | IGROV1 ovarian 129% | HS 578T breast 113% | NCI/ADR-RES ovarian 83.3%

CN1CCN(Cn2nc(-c3cc(F)c(Cl)cc3Cl)n(/N=C/c3ccc(N(C)C)cc3)c2=S)CC1
inactive: SR leukemia 43.8% | RPMI-8226 leukemia 80.9% | OVCAR-8 ovarian 90.8% | OVCAR-5 ovarian 106% | OVCAR-4 ovarian 106% | SK-OV-3 ovarian 77.4% | IGROV1 ovarian 57.8% | HS 578T breast 63.5% | NCI/ADR-RES ovarian 65.9%

Nc1nc(Cl)cc(NCc2ccc(CNc3cc(Cl)nc(N)n3)cc2)n1
inactive: SR leukemia 139% | RPMI-8226 leukemia 103% | OVCAR-8 ovarian 89.6% | OVCAR-5 ovarian 82.5% | OVCAR-4 ovarian 59.7% | SK-OV-3 ovarian 92.5% | HS 578T breast 100% | NCI/ADR-RES ovarian 103%
active: IGROV1 ovarian -31%
